PAFAH1B2 inh – PAFAH1B2 enzyme inhibitors, primary screen, biochemical, fluorescence polarization, human. recombinant PAFAH1B2, FP-rhodamine activity probe. inhibition, % at 3.39 µM. 1.2% of 340,000 active;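 active = inhibition above the mean of all tested compounds plus 3 SD, cut at about 24% in these data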
E coli Lon inh – inhibitors of E. coli Lon protease, primary screen, biochemical, fluorescence polarization. P0A9M0. purified E. coli Lon protease. inhibition, % at 7.94 µM. 0.42% of 360,000 active; in the data active = inhibition above about 13%, passing the limit was not always enough
Rin1 Abl inh – inhibitors of Rin1-Abl protein binding, primary screen, biochemical, TR-FRET; Tyrosine-protein kinase ABL1 (Homo sapiens) + Ras and Rab interactor 1 (Homo sapiens), …; inhibition, % at 7.35 µM; 0.4% of 360,000 active; AID 588664, 2011; in the data active = inhibition above about 5%, passing the limit was not always enough
pPAFAH inh – pPAFAH enzyme inhibitors, primary screen, biochemical, fluorescence polarization, human. Platelet-activating factor acetylhydrolase (Homo sapiens), Q13093. recombinant pPAFAH, FP-rhodamine probe fluorescence polarization. inhibition, % at 3.39 µM. 1.5% of 330,000 active;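 active = inhibition above the mean inhibition across the screen plus 3 SD, cut at about 25% in these data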;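 note: inhibitors block binding of the rhodamine activity-based probe so polarization drops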
PAFAH2 inh – PAFAH2 enzyme inhibitors, primary screen, biochemical, fluorescence polarization, human; Platelet-activating factor acetylhydrolase 2, cytoplasmic (Homo sapiens), Q99487; recombinant PAFAH2, FP-rhodamine activity probe; inhibition, % at 3.39 µM; 0.99% of 340,000 active; AID 492956, 2010;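 active = inhibition above the mean over all tested compounds plus 3 SD, cut at about 30% in these data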;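 note: inhibitors block probe labeling of enzyme so polarization drops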
PAFAH1B3 FP inh – PAFAH1B3 enzyme inhibitors, primary screen, biochemical, fluorescence polarization, human | AID 492972, 2010 | Platelet-activating factor acetylhydrolase IB subunit alpha1 (Homo sapiens), Q15102 | recombinant PAFAH1B3, FP-rhodamine probe | 0.28% of 340,000 active | inhibition, % at 3.39 µM;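 active = inhibition above the screen-wide average of all tested compounds plus 3 SD, cut at about 25% in these data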
Target sequence (Q15102 whole entry, looked up): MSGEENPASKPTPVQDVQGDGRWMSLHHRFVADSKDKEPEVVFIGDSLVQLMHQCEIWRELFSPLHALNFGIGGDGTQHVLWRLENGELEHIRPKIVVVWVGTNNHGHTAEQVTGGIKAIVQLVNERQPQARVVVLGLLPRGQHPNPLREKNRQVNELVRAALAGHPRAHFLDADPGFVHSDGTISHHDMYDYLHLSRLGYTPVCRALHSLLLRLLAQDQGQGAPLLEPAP
Rin1-Abl confirm – Rin1-Abl binding inhibitor retest, confirmation, biochemical, TR-FRET; shares compounds with Rin1 Abl inh; purified proteins; inhibition, % at 7.35 µM; 49% of 1,300 active; AID 602124, 2011
GFP quencher – GFP fluorescence inhibitors and quenchers, artefact control for Rin1-Abl interaction inhibitor project, biochemical. shares compounds with Rin1 Abl inh. inhibitors/quenchers counterscreen. inhibition, % at 6.75 µM. 8.5% of 1,300 active. AID 602125, 2011;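 note: ABL1-eGFP fusion protein alone without its partner RIN1-SBP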
GFP quench DR – GFP fluorescence inhibitors and quenchers, dose response, artefact control for Rin1-Abl interaction inhibitor project, biochemical. shares compounds with Rin1 Abl inh. GFP fluorescence interference/quenching counterscreen. IC50, µM. 230 tested, under 10 active. AID 602182, 2012; call rule not given here;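 note: ABL1-eGFP fusion protein alone without its RIN1 binding partner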
Numbers stand for hits; n = inactive; x = not tested or not shown. Only some compounds are listed: those with a hit (about 3.1% of all), similar ones and a draw of the others. Cut-off read from the data, not from the text of the source, unless noted: active = inhibition above about 6.5%; inactive = the rest.

SMILES	PAFAH1B2 inh	E coli Lon inh	Rin1 Abl inh	pPAFAH inh	PAFAH2 inh	PAFAH1B3 FP inh	Rin1-Abl confirm	GFP quencher	others
CC(=O)NC(c1ccco1)c1cc(Cl)c2cccnc2c1O (configuration not stated)	x	n	11	x	x	x	11	n
Cc1nn(CC(=O)NCc2cccc(F)c2)c(=O)c2cccn12	n	n	8.6	n	n	n	n	n
CC1CCCCN1CCNC(=O)c1ccc2c(=O)n(Cc3ccc(Cl)cc3)c(=S)[nH]c2c1 (configuration not stated)	n	n	n	n	n	n	x	x
COc1ccc(CN(C)CCCn2ccc(NC(=O)OCc3ccccc3)nc2=O)cc1OC	x	n	15	x	x	x	22	n	GFP quench DR=n
CC(=O)NC(c1ccc(C)cc1)c1cc(Cl)c2cccnc2c1O (configuration not stated)	n	n	7.0	x	n	n	n	n
CC[C@@]12C(=O)N(c3cccc(Cl)c3)C(=O)N1[C@H](c1ccc(Br)cc1)[C@@H]1C(=O)N(C(C)(C)C)C(=O)[C@@H]12	n	n	n	n	n	n	x	x
CCCc1cc(N2CCN(c3ccccn3)CC2)n2nc(C)c(-c3ccccc3)c2n1	n	n	8.1	n	n	n	n	n
COCC(C)n1c(SCC(=O)Nc2cccnc2Cl)nc2ccccc2c1=O (configuration not stated)	x	n	n	x	x	x	x	x
CS(=O)(=O)c1ccc(Cl)c(NC(=O)Cc2c(F)cccc2Cl)c1	n	n	n	n	n	n	x	x
Fc1ccc(CSc2nnc(-c3cnccn3)n2Cc2ccco2)cc1	n	n	n	n	n	n	x	x
CCOC(=O)C1CCCN(CC(O)COCc2ccc3c(c2)OCO3)C1 (configuration not stated)	n	n	6.4	n	n	n	n	n
CCN(CC(=O)Nc1c(F)cccc1F)C(=O)CSCc1ccc(C)cc1	x	n	n	x	x	x	x	x
CN(C)S(=O)(=O)c1cccc(NC(=S)N/N=C/c2ccc(O)c(O)c2O)c1	n	n	27	x	n	n	18	10
CN(C(=O)COC(=O)c1c[nH]c2ccccc12)c1ccccc1	x	n	n	x	x	x	x	x
CC1(C(=O)NS(=O)(=O)c2ccc(Br)cc2)CCN1C(=O)C1CCCCC1 (configuration not stated)	x	n	n	x	x	x	x	x
CC1(Cc2ccc3c(c2)OCO3)C(=O)Nc2ccc(-c3cccc(C(F)(F)F)c3)cc21 (configuration not stated)	x	n	7.7	x	x	x	n	n
COc1ccc(Br)cc1C1SCCN1S(C)(=O)=O (configuration not stated)	n	n	n	n	n	n	x	x
CN1CCN(C(c2ccccn2)c2cc(Cl)c3cccnc3c2O)CC1 (configuration not stated)	n	n	26	n	n	n	22	n	GFP quench DR=n
CCOC(=O)c1ccc(NC(=O)COc2ccccc2CNCCc2ccccc2)cc1	n	n	19	n	n	n	24	n	GFP quench DR=n
O=[N+]([O-])c1ccc(Cl)c(S(=O)(=O)NCCc2ccccn2)c1	n	n	n	n	n	n	x	x
CC(=O)c1cccc(NC(=O)CNC(=O)c2cc3ccccc3o2)c1	n	n	17.2	n	n	n	n	n
COCC(C)NS(=O)(=O)c1ccc(C(=O)NC(Cc2ccccc2)c2ccccc2)cc1 (configuration not stated)	n	n	n	n	n	n	x	x
COc1cc2c(cc1OC)CN(C(=O)/C=C/c1ccc(F)cc1)CC2	n	n	n	n	n	n	x	x
Oc1ccc(/C=N/Nc2ccc(C(F)(F)F)cn2)c(O)c1	n	n	n	n	n	n	x	x

Source: PubChem
